Drawing on PubChem BioAssay (NCI), this text covers growth inhibition for 9 compounds.

Assay [1] is described as follows: NCI Yeast Anticancer Drug Screen. Data for the rad50 strain (AID 155).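 Also: 0% = growth of vehicle-only cultures of the same strain.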 The note with it: S. cerevisiae rad50 strain growth inhibition, hits give high values. In short, it runs like this:
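Relative growth inhibition (compound vs vehicle) was measured in yeast with a defined repair-gene alteration.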

Assay [2] is described as follows: NCI Yeast Anticancer Drug Screen. Data for the mec2-1 strain (AID 157). The conditions noted are these: S. cerevisiae mec2-1 strain, hits give high values. The essentials:
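Growth inhibition is read against vehicle-treated controls after compound exposure of the mec2-1 yeast strain, which is defective in DNA damage repair or cell cycle control.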

Assay [3] is described as follows: NCI Yeast Anticancer Drug Screen. Data for the sgs1 mgt1 strain (AID 161).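 Also: 0% = growth of cultures given vehicle only.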 The note with it: S. cerevisiae sgs1 mgt1 strain, hits give high values. In short, it runs like this:
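Percent growth inhibition was derived by comparing compound-exposed mutant yeast with vehicle-exposed cultures. The strain carries alterations in DNA damage repair.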

The nature of assay [4]: NCI Yeast Anticancer Drug Screen. Data for the cln2 rad14 strain (AID 165).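 Also: 0% = growth equal to vehicle treated cultures.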 The note with it: S. cerevisiae cln2 rad14 strain, hits give high values. In short, it runs like this: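 Growth inhibition, relative to vehicle-treated controls, is the read-out. The test organism is a yeast strain with defined genetic alterations, cln2 rad14.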
The nature of assay [5]: NCI Yeast Anticancer Drug Screen. Data for the bub3 strain (AID 167). The conditions noted are these: S. cerevisiae bub3 mutant strain, hits give high values. In short, it runs like this:
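Screening used yeast with an engineered genetic alteration affecting cell cycle control. Compound-exposed cultures were compared with vehicle cultures, and reduced growth was taken as inhibition.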

Assay [6] is described as follows: NCI Yeast Anticancer Drug Screen. Data for the mlh1 rad18 strain (AID 175). The note with it: S. cerevisiae mlh1 rad18 strain growth inhibition, hits give high values. The essentials:
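Cells of a genetically altered yeast strain, deficient in DNA damage repair, were treated with compound. Their growth was then compared with that of vehicle-treated cultures to give inhibition.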

Where [7] appears, read: at 5.0 µM (retest, dose inferred, filed as 0.5).
Setting [8] is: at 50.0 µM (retest, dose inferred, filed as 5.0).

About 79,000 compounds went through this panel and 15% of them were active in at least one assay; those are over-represented in the sample as a whole. A number with no mark means an inactive call. Calls of active or inactive are those of the source. Rule as the data show it: active = growth inhibition above about 70%; inactive = the rest.

Take `OC(CN(CCCl)CCCl)C(O)C(O)C(O)CN(CCCl)CCCl` (configuration not stated): the growth inhibition in assay [1] (setting [7]) is 6%; in assay [1] (setting [8]), 81% (active); in assay [1] (at 50.0 µM), 77.6% (active); in assay [2] (setting [7]) it was 9%; in assay [2] (setting [8]), 59%; in assay [2] (at 50.0 µM), 24%. The growth inhibition in assay [3] (setting [7]) was -4%; in assay [3] (setting [8]), 33%; in assay [3] (at 50.0 µM), 30.2%; in assay [4] (setting [7]) it was -6%; in assay [4] (setting [8]) it was 50%; in assay [4] (at 50.0 µM) it was 82.1% (active). Moreover, the growth inhibition in assay [5] (setting [7]) was -7%; in assay [5] (setting [8]), 11%; in assay [5] (at 50.0 µM), -12.1%; in assay [6] (setting [7]), 35%; in assay [6] (setting [8]), 95% (active); in assay [6] (at 50.0 µM), 82.1% (active).

Take `CC1=CC(=O)c2c(O)cccc2C1=O`: the growth inhibition in assay [1] (setting [7]) is 18%; in assay [1] (setting [8]) it was 100% (active); in assay [1] (at 50.0 µM), 85.8% (active); in assay [2] (setting [7]) it was 29%; in assay [2] (setting [8]) it was 99% (active); in assay [2] (at 50.0 µM) it was 90.1% (active). Also, the growth inhibition in assay [3] (setting [7]) is 19%; in assay [3] (setting [8]), 99% (active); in assay [3] (at 50.0 µM), 92% (active); in assay [4] (setting [7]) it was 7%; in assay [4] (setting [8]) it was 99% (active); in assay [4] (at 50.0 µM) it was 90.3% (active). The growth inhibition was 23% in assay [5] (setting [7]); 99% (active) in assay [5] (setting [8]); 90.5% (active) in assay [5] (at 50.0 µM); 30% in assay [6] (setting [7]); 98% (active) in assay [6] (setting [8]); 89% (active) in assay [6] (at 50.0 µM).

With `CCC[CH2][Sn]1([CH2]CCC)[O]CC(C)[O]1` (configuration not stated), the growth inhibition is 33% in assay [1] (setting [7]); 95% (active) in assay [1] (setting [8]); 86% (active) in assay [1] (at 50.0 µM); 30% in assay [2] (setting [7]); 97% (active) in assay [2] (setting [8]); 90% (active) in assay [2] (at 50.0 µM). Further, the growth inhibition was 42% in assay [3] (setting [7]); 68% in assay [3] (setting [8]); 88.2% (active) in assay [3] (at 50.0 µM); 34% in assay [4] (setting [7]); 64% in assay [4] (setting [8]); 87.2% (active) in assay [4] (at 50.0 µM). Also, the growth inhibition in assay [5] (setting [7]) was 48%; in assay [5] (setting [8]), 97% (active); in assay [5] (at 50.0 µM), 88.3% (active); in assay [6] (setting [7]), 53%; in assay [6] (setting [8]), 96% (active); in assay [6] (at 50.0 µM), 86.7% (active).

As to `O=C1[O][Hg][c]2c1cccc2[N+](=O)[O-]`, the growth inhibition in assay [1] (setting [7]) is 99% (active); in assay [1] (setting [8]), 99% (active); in assay [1] (at 50.0 µM), 99.2% (active); in assay [2] (setting [7]), 100% (active); in assay [2] (setting [8]) it was 100% (active); in assay [2] (at 50.0 µM), 99.2% (active). Moreover, the growth inhibition is 100% (active) in assay [3] (setting [7]); 100% (active) in assay [3] (setting [8]); 99.4% (active) in assay [3] (at 50.0 µM); 52% in assay [4] (setting [7]); 98% (active) in assay [4] (setting [8]); 97.6% (active) in assay [4] (at 50.0 µM). In addition, the growth inhibition was 100% (active) in assay [5] (setting [7]); 100% (active) in assay [5] (setting [8]); 99.4% (active) in assay [5] (at 50.0 µM); 100% (active) in assay [6] (setting [7]); 99% (active) in assay [6] (setting [8]); 99.2% (active) in assay [6] (at 50.0 µM).

With `CCCC(C)c1ccccc1OP(=S)(S)Oc1ccccc1C(C)CCC` (configuration not stated), the growth inhibition is -3% in assay [1] (setting [7]); -3% in assay [1] (setting [8]); 97.3% (active) in assay [1] (at 50.0 µM); -2% in assay [2] (setting [7]); -1% in assay [2] (setting [8]); 97.8% (active) in assay [2] (at 50.0 µM). Further, the growth inhibition in assay [3] (setting [7]) was 2%; in assay [3] (setting [8]) it was -2%; in assay [3] (at 50.0 µM), 97.5% (active); in assay [4] (setting [7]), 3%; in assay [4] (setting [8]), 0%; in assay [4] (at 50.0 µM), 96.5% (active). Further, the growth inhibition in assay [5] (setting [7]) is -5%; in assay [5] (setting [8]) it was 0%; in assay [5] (at 50.0 µM), 95.8% (active); in assay [6] (setting [7]) it was 0%; in assay [6] (setting [8]), -3%; in assay [6] (at 50.0 µM), 97.2% (active).

Regarding `O=[N+]([O-])/C=C/c1cccc(F)c1`, the growth inhibition is 40% in assay [1] (setting [7]); 99% (active) in assay [1] (setting [8]); 99.5% (active) in assay [1] (at 50.0 µM); 30% in assay [2] (setting [7]); 99% (active) in assay [2] (setting [8]); 99.7% (active) in assay [2] (at 50.0 µM). Also, the growth inhibition was 29% in assay [3] (setting [7]); 99% (active) in assay [3] (setting [8]); 99.6% (active) in assay [3] (at 50.0 µM); 10% in assay [4] (setting [7]); 99% (active) in assay [4] (setting [8]); 99.3% (active) in assay [4] (at 50.0 µM). Also, the growth inhibition in assay [5] (setting [7]) is 18%; in assay [5] (setting [8]), 98% (active); in assay [5] (at 50.0 µM), 99.5% (active); in assay [6] (setting [7]) it was 59%; in assay [6] (setting [8]) it was 99% (active); in assay [6] (at 50.0 µM), 99.4% (active).

Take `CC(C)CCC(=O)OC1CCC2(C)C(=CCC3C2CCC2(C)C(O)CCC32)C1` (configuration not stated): the growth inhibition in assay [1] (setting [7]) is 16%; in assay [1] (setting [8]) it was 23%; in assay [1] (at 50.0 µM), 42%; in assay [2] (setting [7]) it was -2%; in assay [2] (setting [8]), 5%; in assay [2] (at 50.0 µM), -1.95%. The growth inhibition in assay [3] (setting [7]) was 5%; in assay [3] (setting [8]) it was 27%; in assay [3] (at 50.0 µM), 36.4%; in assay [4] (setting [7]), 0%; in assay [4] (setting [8]), 5%; in assay [4] (at 50.0 µM), 19.2%. Also, the growth inhibition in assay [5] (setting [7]) is 2%; in assay [5] (setting [8]), 15%; in assay [5] (at 50.0 µM), 3.95%; in assay [6] (setting [7]), -2%; in assay [6] (setting [8]), 43%; in assay [6] (at 50.0 µM) it was 72.6% (active).

Take `COc1cc(C(CC(=O)N(CCCl)CCCl)c2ccc3c(c2)OCO3)cc(OC)c1OC` (configuration not stated): the growth inhibition in assay [1] (setting [7]) was 3%; in assay [1] (setting [8]), 0%; in assay [1] (at 50.0 µM), 6.9%; in assay [2] (setting [7]), 0%; in assay [2] (setting [8]) it was -2%; in assay [2] (at 50.0 µM), 10.1%. The growth inhibition is 13% in assay [3] (setting [7]); 2% in assay [3] (setting [8]); 20.8% in assay [3] (at 50.0 µM); 0% in assay [4] (setting [7]); -15% in assay [4] (setting [8]); 25.5% in assay [4] (at 50.0 µM). Moreover, the growth inhibition was 2% in assay [5] (setting [7]); -2% in assay [5] (setting [8]); -2.7% in assay [5] (at 50.0 µM); -2% in assay [6] (setting [7]); 0% in assay [6] (setting [8]); 46.1% in assay [6] (at 50.0 µM).

On to `C[C@]12CCC(O)CC1=CC[C@@H]1[C@@H]2CC[C@]2(C)C(=O)[C@H](n3ccnc3)C[C@@H]12` (some centres not stated), for which the growth inhibition was 21% in assay [1] (setting [7]); 54% in assay [1] (setting [8]); 41.9% in assay [1] (at 50.0 µM); 12% in assay [2] (setting [7]); 46% in assay [2] (setting [8]); 58% in assay [2] (at 50.0 µM). The growth inhibition in assay [3] (setting [7]) was 18%; in assay [3] (setting [8]) it was 62%; in assay [3] (at 50.0 µM), 52.2%; in assay [4] (setting [7]) it was 29%; in assay [4] (setting [8]), 51%; in assay [4] (at 50.0 µM), 38.2%. In addition, the growth inhibition is 20% in assay [5] (setting [7]); 56% in assay [5] (setting [8]); 38.9% in assay [5] (at 50.0 µM); 19% in assay [6] (setting [7]); 51% in assay [6] (setting [8]); 75.6% (active) in assay [6] (at 50.0 µM).
